The sample as a whole holds a higher share of hits than the screen did.
RECQ1 inh: inhibitors of human RECQ1 DNA helicase. P46063. RECQ1 DNA unwinding, red fluorescence kinetic read. Potency, µM (series often up to 57.3 µM), inactives show top-dose activity, negative = inhibition, usual class: inhibitors. 240,000 tested, 0.54% active. AID 2549;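 also: plate controls were vehicle for no effect and no enzyme for full effect; nearly all actives have a fitted effect of over 30% in size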
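RECQ1T1 50 nM; forked duplex (20 bp + 30-nt ss tails) 200 nM, ATP 2 mM final; pH 8.0, 2 mM MgCl2, 2.5 ug/ml poly(dI-dC); 15 min compound preincubation; discontinuous kinetic read over 2 h at RT.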
L3MBTL1 block: blocks human L3MBTL1; Q9Y468; AlphaScreen L3MBTL1–H3K9me1 peptide binding; Potency, µM (highest dose often 57.1 µM), for inactives: at the top dose activity, negative = inhibition, most hits filed as inhibitors; 230,000 tested, 0.66% active; AID 485360; also: nearly all actives have a fitted effect of over 60% in size
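L3MBTL1 50 nM + b-AHA-H3(1-15)K9me1 75 nM, 30 min RT; compound added, 30 min RT; streptavidin donor/Ni-chelate acceptor beads 10 ug/mL each final, 30 min RT dark; AlphaScreen read.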
TDP1 inh: blocks human tyrosyl-DNA phosphodiesterase 1; Q9NUW8; AID 485290; recombinant TDP1, AlphaScreen DNA substrate cleavage; 350,000 tested, 0.28% active; Potency, µM (doses to about 130 µM), without a hit: at the top dose activity change, negative = inhibition, hits mostly inhibitors; also: nearly all actives have a fitted effect of over 40% in size
Target sequence (Q9NUW8 whole entry, looked up): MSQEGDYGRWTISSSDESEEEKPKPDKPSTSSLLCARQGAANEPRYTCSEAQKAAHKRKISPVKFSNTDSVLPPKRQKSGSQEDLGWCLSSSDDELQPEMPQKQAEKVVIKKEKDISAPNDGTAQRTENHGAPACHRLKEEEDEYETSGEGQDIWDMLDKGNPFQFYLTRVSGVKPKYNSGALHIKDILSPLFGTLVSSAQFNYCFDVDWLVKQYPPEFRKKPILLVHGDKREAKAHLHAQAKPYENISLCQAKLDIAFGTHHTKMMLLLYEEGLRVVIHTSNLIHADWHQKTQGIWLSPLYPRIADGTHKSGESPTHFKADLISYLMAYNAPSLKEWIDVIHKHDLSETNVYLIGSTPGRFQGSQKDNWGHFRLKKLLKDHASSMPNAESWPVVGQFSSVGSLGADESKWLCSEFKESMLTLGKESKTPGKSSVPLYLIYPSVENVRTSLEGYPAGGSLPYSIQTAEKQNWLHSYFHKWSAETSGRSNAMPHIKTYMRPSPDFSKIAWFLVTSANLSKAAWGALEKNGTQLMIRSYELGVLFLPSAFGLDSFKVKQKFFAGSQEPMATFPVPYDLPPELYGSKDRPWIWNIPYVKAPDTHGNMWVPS
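Signal: AlphaScreen proximity between streptavidin donor and anti-FITC acceptor beads on intact substrate. Reaction: Tdp1 1 nM, substrate 15 nM final, 5 min RT after 15 min compound preincubation.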
KDM4E inh: blocks human JMJD2E demethylase activity. JMJD2E catalytic domain, FDH-coupled NADH fluorescence (FDH is formaldehyde dehydrogenase). 230,000 tested, 1.6% active. B2RXH2. Potency, µM (titrated, usually from 57.1 µM), for the others: at the highest dose activity change, negative = inhibition, actives largely listed as inhibitors; active = well fitted inhibition curve with a large enough effect, not every such curve was filed as active; inconclusive = small, poorly fitted or top-dose-only effect, or another doubt; inactive = no such curve, though single readings can be large or run the other way;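 also: 0% = wells with enzyme and -100% = buffer wells without enzyme; nearly all actives have a fitted effect of over 50% in size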
APE1 inh: APE1 (human) endonuclease inhibition | P27695 | 350,000 tested, 0.35% active | AID 2517 | Potency, µM (series often up to 65.8 µM), inactives show at the top dose activity change, negative = inhibition, usual class: inhibitors | recombinant APE1, TAMRA/BHQ-2 abasic DNA cleavage fluorescence;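 also: plate controls were vehicle for no effect and reference inhibitor for full effect; nearly all actives have a fitted effect of over 55% in size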
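Incision of a quenched TAMRA/BHQ-2 THF abasic-site duplex (50 nM) by 0.75 nM APE1, after 15 min compound preincubation, measured as fluorescence increase over three 60 s reads. Values normalized to buffer, DMSO and NSC13755 control wells.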
BLM inh: inhibitors of human Bloom syndrome helicase BLM; Potency, µM (titrated, usually from 56.1 µM), for the others: at the highest dose activity change, negative = inhibition, actives largely listed as inhibitors; 350,000 tested, 0.2% active; recombinant BLM DNA unwinding, fluorescence dequenching; P54132;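 also: plate controls were vehicle for no effect and no enzyme for full effect; nearly all actives have a fitted effect of over 35% in size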
* hit, by the source's call; ! = repeats disagree; [ ] = remark or other dose. Unless noted, calls follow the shape of the dose curve; as a rule, active = well fitted curve in the direction sought with a large enough effect; inconclusive = small, poorly fitted or top-dose-only effect, or another doubt; inactive = no such curve, though single readings can be large; an effect the other way counts as inactive or inconclusive. Unless noted, % is scaled to controls: 0 for no effect and ±100 for the full control effect; potency is read from the fitted curve at half-maximal effect.

Screening Cc1c(C(=O)Nc2nc3ccccc3[nH]2)oc2ccccc12 returned RECQ1 inh -7%, L3MBTL1 block 2%, TDP1 inh 3%, KDM4E inh 3.2µM*, APE1 inh 11% and BLM inh 6%.
For C/C(=N\NC(=O)c1cccc(N/N=C(\C)c2ccco2)c1)c1ccco1 the results were RECQ1 inh -7%, L3MBTL1 block -29%, TDP1 inh 8%, KDM4E inh -5%, APE1 inh -8% and BLM inh -8%.
For COC(=O)C1=CN(Cc2ccc(OC)cc2)C=C(C(=O)OC)C1c1cccs1 the results were RECQ1 inh -21%, L3MBTL1 block 170%, KDM4E inh inconclusive, APE1 inh inconclusive and BLM inh -14%.
CC(C)C[C@H](NC(=O)c1[nH]cnc1C(=O)Nc1ccc(CNC(=O)OC(C)(C)C)cc1)C(=O)OCc1ccccc1 was read as RECQ1 inh 8%, TDP1 inh 11%, KDM4E inh 32µM*, APE1 inh 4% and BLM inh -19%.
Screening CCCN(CCC)CCNC(=O)c1sc2nc3n(c(=O)c2c1C)CCCCC3 returned TDP1 inh 0% and BLM inh -2%.
`CCOC(=O)c1ccccc1NC(=O)COC(=O)CCC1CCCC1` gave L3MBTL1 block 46%, TDP1 inh 50µM* and APE1 inh -6%.
COc1cc(N=c2ssnc2Cl)c(OC)cc1Cl was read as RECQ1 inh inactive, L3MBTL1 block -10%, TDP1 inh 10%, KDM4E inh 13µM*, APE1 inh -12% and BLM inh -2%.
C/C(=N\NC(=O)c1cccc(N/N=C(\C)c2cc(O)ccc2O)c1)c1cc(O)ccc1O was read as RECQ1 inh 27%, L3MBTL1 block 28µM*, TDP1 inh 8%, KDM4E inh 25µM*, APE1 inh -6% and BLM inh -15%.
`Cc1ccc(N[S+](=O)([O-])c2cc3c(cc2CCc2ccccc2)NC(=O)CO3)cc1C` gave TDP1 inh 2%.
Screening N#CC1=C(N)OC2=C(CC/C2=C\c2ccccc2Cl)C1c1ccccc1Cl (centres undefined) returned RECQ1 inh -7%, L3MBTL1 block 4%, TDP1 inh 3%, KDM4E inh inconclusive, APE1 inh -6% and BLM inh -5%.
For CC(C)=CCC/C(C)=C/COc1c2occc2cc2ccc(=O)oc12 the results were RECQ1 inh -5%, L3MBTL1 block 5%, TDP1 inh 20µM*!, KDM4E inh inconclusive, APE1 inh inconclusive and BLM inh -19%.
`Oc1ccc2ccccc2c1N=Nc1ccccc1F` gave RECQ1 inh -20%, L3MBTL1 block 8.9µM*, KDM4E inh inconclusive, APE1 inh -3% and BLM inh -2%.
Screening O=C1CSC(c2cccnc2)N1Cc1cccnc1 (centres undefined) returned RECQ1 inh inactive, L3MBTL1 block 2%, TDP1 inh 5%, KDM4E inh -5%, APE1 inh 1% and BLM inh -1%.
For CCc1nn2c(=O)cc(COc3ccc(/C=C4\C(=N)N5N=C(C)SC5=NC4=O)cc3)nc2s1 the results were RECQ1 inh inconclusive, TDP1 inh inconclusive, KDM4E inh inconclusive, APE1 inh inconclusive and BLM inh 13µM*.
For Cc1ccccc1N=Nc1ccc(O)c2ncccc12 the results were RECQ1 inh -3%, L3MBTL1 block 25µM*, TDP1 inh 9%, KDM4E inh -25%, APE1 inh 2% and BLM inh 0%.
`COc1ccc(CC(=O)Nc2nc(-c3ccc(OC)c(OC)c3)cs2)cc1OC` gave TDP1 inh 11%, APE1 inh inconclusive and BLM inh -11%.
O=c1[nH]c(=S)[nH]c2nc[nH]c12 was read as TDP1 inh -13%.
Screening CCCCn1c(C2CC(=O)N(c3ccc(OCC)cc3)C2)nc2ccccc21 (centres undefined) returned TDP1 inh -2% and BLM inh -4%.
`O=[N+]([O-])c1cc(/C=N/n2c(-c3ccncc3)n[nH]c2=S)ccc1Cl` gave RECQ1 inh 4.5µM*, L3MBTL1 block -28%, TDP1 inh 9%, KDM4E inh inconclusive, APE1 inh -15% and BLM inh -28%.
COc1ccc(NC(=O)Cn2cc(C(=O)c3ccc(C)c(C)c3)c(=O)c3cc(OC)ccc32)cc1 was read as TDP1 inh 6% and BLM inh -5%.
Screening Oc1cc2c(c(Cl)c1O)CCNCC2c1ccccc1 (centres undefined) returned RECQ1 inh -17%, TDP1 inh 11%[56.1 µM], KDM4E inh 13µM* and APE1 inh 0%.
`Cc1[nH][nH]c(=O)c1C(c1ccc(-c2ccccc2C(=O)O)o1)c1c(C)[nH][nH]c1=O` gave RECQ1 inh inactive, L3MBTL1 block 32µM*, KDM4E inh 23%, APE1 inh inconclusive and BLM inh inconclusive.
`C[C@H](N)C(=O)NCC(=O)N[C@H]1CSSC[C@@H](C(=O)O)NC(=O)[C@H](CO)NC(=O)[C@H]([C@@H](C)O)NC(=O)[C@H](Cc2ccccc2)NC(=O)[C@H]([C@@H](C)O)NC(=O)[C@H](CCCCN)NC(=O)[C@@H](Cc2c[nH]c3ccccc23)NC(=O)[C@H](Cc2ccccc2)NC(=O)[C@H](Cc2ccccc2)NC(=O)[C@H](CC(N)=O)NC(=O)[C@H](CCCCN)NC1=O` gave RECQ1 inh -6%, TDP1 inh 10%, APE1 inh 1% and BLM inh 0%.
Screening CCCCCCCCCCCCCCCC(=O)C1=C(O)C(CO)OC1=O (centres undefined) returned RECQ1 inh 35µM*, TDP1 inh 21% and APE1 inh inconclusive.
Screening CC(=O)Nc1ccc(S(=O)(=O)N(C)c2ccc(OCCOc3cccc(C)c3)cc2)cc1 returned L3MBTL1 block -26%, TDP1 inh 13µM* and APE1 inh inconclusive.
C=CCN(c1nc(C)c(Br)c(OC)n1)S(=O)(=O)c1ccc(C)cc1 was read as L3MBTL1 block 14%, TDP1 inh 50µM*, APE1 inh 2% and BLM inh -7%.
For COc1cccc(S(=O)(=O)N2CCN(S(=O)(=O)c3ccc4c(c3)OCCO4)CC2)c1 the results were TDP1 inh 2%.
CC(C)(C)n1ncc2c(=O)n(Cc3ccc(Cl)cc3F)cnc21 was read as APE1 inh -3%.

Compound activity as filed in PubChem.
